Source: PubChem (National Center for Advancing Translational Sciences (NCATS))
ERG Ets-DNA blk: ERG Ets/DNA interaction inhibition; P11308; AID 624246; fluorescence polarization, His-ERG Ets domain / labelled DNA; actives 0.028% (n = 370,000); Potency, µM (series often up to 76.9 µM), hits mostly inhibitors; active = well fitted inhibition curve with a large enough effect in the polarisation, with a control signal flat; inconclusive = small, poorly fitted or top-dose-only effect, or effect the other way, or a change in a side signal; inactive = no such curve, though single readings can be large or run the other way; the % refers to the polarisation;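 note: polarization taken with two DNA probes labelled with fluorescein and Texas red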
Target sequence (P11308 whole entry, looked up, the tested form may be a part): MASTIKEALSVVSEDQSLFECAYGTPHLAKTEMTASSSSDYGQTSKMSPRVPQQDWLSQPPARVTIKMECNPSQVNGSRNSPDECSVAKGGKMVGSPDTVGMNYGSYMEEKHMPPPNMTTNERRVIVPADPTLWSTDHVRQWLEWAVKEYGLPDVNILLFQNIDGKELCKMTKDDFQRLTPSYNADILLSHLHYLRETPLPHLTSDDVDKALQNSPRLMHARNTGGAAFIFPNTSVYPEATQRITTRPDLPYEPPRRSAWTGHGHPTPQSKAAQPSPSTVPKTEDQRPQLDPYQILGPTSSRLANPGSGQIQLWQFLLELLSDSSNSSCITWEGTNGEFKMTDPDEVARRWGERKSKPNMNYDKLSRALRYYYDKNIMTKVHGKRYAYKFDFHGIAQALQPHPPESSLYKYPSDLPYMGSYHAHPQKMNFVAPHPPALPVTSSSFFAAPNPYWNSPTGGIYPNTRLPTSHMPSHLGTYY
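His-tagged ERG Ets domain (1 uM in the protein solution; 300mM KCl, 50mM Tris-HCl, 1mM EDTA, 1mM DTT, pH 7.5) received compound, then a probe mix of 5 nM fluorescein-DNA and 100nM Texas-615-DNA. Fluorescence polarization was read for both dyes.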
D1 agonist: agonists of human D1 dopamine receptor. P21728. HEK293 T-REx D1 cells, calcium flux, agonist mode. actives 1% (n = 360,000). activation, % at 2 µM; in the data active = activation above about 30%
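Agonism was scored from calcium flux recorded over 180 s (1 read/s) after pintool compound addition, following a 10-cycle baseline. Cells were inducible force-coupled HEK293 TREx D1, plated overnight at 30 C and loaded with no-wash calcium dye.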
D1 PAM: enhances dopamine response at the human D1 receptor. P21728. HEK293 TREx D1 cells, calcium flux, dopamine EC20 potentiation. potentiation, % at 10 µM. actives 0.036% (n = 360,000). AID 504651; in the data active = potentiation above about 30%
D3 antag: blocks the human D3 dopamine receptor; D3R cells, DiscoveRx beta-arrestin luminescence, antagonist mode; stronger effect = lower value; max response, negative = inhibition, %; actives 2.5% (n = 360,000); in the data active = max response below about -50%; inconclusive = no clear call, values can overlap the other calls
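Cells plated overnight at 1500 cells/well, then exposed to library compounds with dopamine controls for 90 minutes at 37 degrees C. DiscoveRx reagent added for 30–60 minutes at room temperature; luminescence read, quantitative HTS format.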
DRD3 agonist: activates the human D3 dopamine receptor; max activation, %; actives 0.58% (n = 410,000); P35462; D3R DiscoveRx beta-arrestin cells, luminescence, 90 min; in the data active = max activation above about 30%
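Agonist mode: compounds and dopamine controls were applied to plated cells for 90 min at 37 degrees C after an overnight attachment at 1500 cells/well. Luminescent read-out followed 30 - 60 minutes at room temperature with DiscoveRx detection reagent.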
D1 antagonist: human D1 dopamine receptor antagonism; P21728; HEK293 TREx D1 cells, calcium flux, dopamine EC80; stronger effect = lower value; activity change, negative = inhibition, % at 10 µM; actives 3.2% (n = 360,000); AID 504652; in the data active = activity change below about -30%
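Kinetic fluorescence of a calcium dye serves as the read-out. D1-expressing Hek293 Trex cells, induced overnight at 30 C, are exposed to compound for 180 s before an EC80 dopamine addition, then read 180 s further.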
A number is an active result; i = inactive; ? = inconclusive; nt = not tested or not shown; ! = a repeat was not active. An excerpt weighted towards active compounds, which were near 6.1% of everything screened.

SMILES	ERG Ets-DNA blk	D1 agonist	D1 PAM	D3 antag	DRD3 agonist	D1 antagonist
CC(C)CC1Nc2ncnc(N3CCN(c4ccccn4)CC3)c2N(Cc2ccccc2)C1=O (stereo not given)	i	nt	nt	i	i	nt
COCCNc1nc(NCCNC(C)=O)c2sc(-c3ccccc3)cc2n1	nt	nt	nt	i	i	nt
CCn1cc([N+](=O)[O-])c(C(=O)N2CCCC2)n1	i	i	i	i	32	i
O=[N+]([O-])c1ccc(NN=C2CCCCC2)c([N+](=O)[O-])c1	i	nt	nt	i	i	nt
CC(=O)Oc1ccc(-c2ccc(C(=O)Nc3cccc(S(=O)(=O)N4CCOCC4)c3)cc2)cc1	i	i	i	i	i	-32
C=CCOc1ccc(C2C(C(=O)c3cccs3)=C(O)C(=O)N2c2nnc(C)s2)cc1 (stereo not given)	i	nt	nt	-63	i	nt
Cc1nc2ccc(NC(=O)c3ccccc3)cc2s1	i	i	i	i	i	i
Cc1cc(C(=O)CCC(=O)Nc2ccc(C(N)=O)cc2)c(C)s1	nt	nt	nt	i	i	nt
CCOC(=O)c1[nH]c2ccccc2c1NC(=S)Nc1ccccc1	i	i	i	i	i	i
COc1ccc(CNC[C@@H](CCCCN(C)Cc2ccc(OC)cc2)N2C[C@H](c3ccccc3)N(CCc3ccc(Cl)c(Cl)c3)C(=O)C2=O)cc1	i	39	i	i	i	i
Brc1ccc(-c2noc(COc3ccc4c(c3)CCC4)n2)o1	i	i	i	i	i	i
COc1cc(NC(=O)c2cc([N+](=O)[O-])ccc2NC(=O)CNCc2ccccn2)cc(OC)c1	i	i	i	i	34	i
Cn1c(=O)c2c(nc(SCC(=O)NCc3ccc4c(c3)OCO4)n2Cc2ccc(F)cc2)n(C)c1=O	i	i	i	i	i	-37
COc1ccc(-c2[nH]n(-c3ccc([N+](=O)[O-])cc3)c(=O)c2C=NCc2ccc(F)cc2)cc1	i	i	i	i	i	i
COc1nn(-c2ccccc2)c(=O)c(Cl)c1Cl	i	i	i	-64	i	i
CN(CC(=O)Nc1ccc(N2CCOCC2)cc1)C(=O)c1cc(F)c(F)cc1Cl	i	i	i	i	i	-41.9
OCCC1CN(C2CCN(c3ccccc3F)CC2)CCN1Cc1ccccc1 (stereo not given)	i	i	i	-103	i	i
C=CCNC(=O)c1onc(CSc2cccc(OC)c2)c1C(=O)O	i	i	i	i	i	i
Nn1c(SCC(=O)Nc2ccc(S(N)(=O)=O)cc2)nnc1C(F)(F)F	i	i	i	i	i	i
Cc1ccc(C)c(NC(=O)COC(=O)CCNC(=O)c2ccco2)c1	i	i	nt	i	i	-50
CCCSc1nc2c(c(=O)[nH]1)C(c1ccc(F)cc1F)CC(=O)N2 (stereo not given)	i	37	i	nt	i	i
CCCn1nc(C(=O)OCn2nnc3ccccc3c2=O)c2ccccc2c1=O	i	i	i	i	i	i
CCOC(=O)C1CCCN(C(=O)c2cc3cc(OC)c(OC)cc3[nH]2)C1 (stereo not given)	?	i	i	i	i	i
COc1cccc(-c2nc(CS(=O)(=O)CC(=O)NCCc3ccccc3)c(C)o2)c1	i	i	i	i	i	i
COc1cccc2cc(-c3nnc(SCC(=O)Nc4ccc(NC(C)=O)cc4)n3C)oc12	i	i	i	i	i	-57.0
SMILES	ERG Ets-DNA blk	D1 agonist	D1 PAM	D3 antag	DRD3 agonist	D1 antagonist
COCC(=O)Nc1ccc(S(=O)(=O)Nc2onc(C)c2C)cc1	nt	nt	nt	i	i	nt
CC(=O)c1ccc(-n2nnnc2SCC(=O)Nc2sc(C)c(C)c2C#N)cc1	i	i	i	i	i	i
COc1ccc(-n2c(=O)c3c4c(sc3n(CC(=O)C(C)(C)C)c2=O)CCCC4)c(OC)c1	i	i	i	nt	i	i
COC(=O)[C@@]12CCCN1[C@H](c1ccc(-c3ccc(F)cc3)cc1)[C@H]1C(=O)N(C)C(=O)[C@H]12	i	i	i	i	i	-44
CCN1CCc2c(C#N)c(N3CCCCC3)nc(N3CCOCC3)c2C1	i	i	i	-53	i	i
Cc1occc1C(=O)Nc1nnc(C(F)(F)F)s1	i	i	i	i	i	-30
O=C(c1ccccc1NS(=O)(=O)c1ccccc1[N+](=O)[O-])N1CCCC1	i	i	i	i	i	i
CN1CCC(=C2c3ccccc3CC(=O)c3sccc32)CC1	i	i	i	-98	i	-51!
Cc1ccc(C2C(C(=O)c3cc4ccccc4o3)=C(O)C(=O)N2c2cc(C)on2)cc1 (stereo not given)	i	i	i	i	i	i
